Shown are actives, neighbours in structure and some others; about 21% of the full set was active somewhere.
Shiga toxin inh: Shiga toxin inhibition | 290,000 compounds, 9.2% hits | inhibition, % at 38.7 µM | Vero cells, Shiga toxin protein synthesis inhibition reporter; in the data active = inhibition mostly above about 28%, no sharp cut-off; inactive = mostly below about 43%
Pf growth 48h: P. falciparum growth inhibition at 48 hours (one generation); P. falciparum luciferase growth in erythrocytes, 48 h; AID 504832; Potency, µM (highest dose often 28.7 µM), hits mostly inhibitors; 310,000 compounds, 5.9% hits
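Here the parasites carry a stable luciferase gene and grow inside erythrocytes in Albumax-based RPMI medium with compound for one erythrocytic cycle. Activity is scored as loss of luminescent signal.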
NS1 function inh: blocks influenza NS1 protein function; Potency, µM (doses to about 46.1 µM); 270,000 compounds, 0.4% hits; AID 2326; calls by dose curve; note: actives are rising curves; nearly all actives have a fitted effect of over 50% in size
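Recovery from NS1-induced slow growth read by OD600 in budding yeast switched to galactose assay medium (pH 6.0, -URA) at 1:100 dilution. Compound 23 nl per well; the matching strain lacking NS1 serves as control.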
Pf growth 96h: P. falciparum growth inhibition at 96 hours; Potency, µM (highest dose often 28.7 µM), actives largely listed as inhibitors; 320,000 compounds, 6.9% hits; P. falciparum luciferase reporter growth, 96 h
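Parasite growth measured via integrated firefly luciferase reporter in P. falciparum. Infected erythrocytes at 2% hematocrit, 0.05% parasitemia final were treated 96 hours at 37 C under 5% CO2, and luminescence was read.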
CHX counter: counter-screen hit for Shiga toxin inhibitors, cycloheximide; 300,000 compounds, 12% hits; AID 2314; max response, %; cell reporter, cycloheximide protein synthesis inhibition counterscreen; in the data active = max response mostly above about 13%, no sharp cut-off; inactive = mostly below about 14%; note: read at 38.3 µM for the half of the compounds with a filed dose
Each line names hits and unclear results; the compound was inactive in the other large screens. Unless noted, calls come from the whole dose curve; as a rule, active = well fitted inhibition curve with a large enough effect; inconclusive = small, poorly fitted or top-dose-only effect, or another doubt; inactive = no such curve, though single readings can be large or run the other way.

CC(C)(C)c1ccc(C(=O)NCC(=O)OCCN2C(=O)c3ccccc3C2=O)cc1	none (no result: Shiga toxin inh, NS1 function inh, CHX counter)
CC(C)CC(=O)N1CCN(Cc2ccc(C(F)(F)F)cc2)CC1	none
O=C(Nc1cnccn1)c1ccncc1	none
COc1ccc(-c2csc(N=C(N)N)n2)cc1	Shiga toxin inh 68, Pf growth 48h inconclusive, Pf growth 96h inconclusive, CHX counter 25
Cn1c(=O)c2c(nc(CN3CCc4ccccc4C3)n2CCc2ccccc2)n(C)c1=O	none (no result: Shiga toxin inh, Pf growth 48h, Pf growth 96h, CHX counter)
Cc1cc(C)c(NC(=O)CSc2nc(=O)n(CCN3CCOCC3)c3c2CCC3)c(C)c1	none (no result: Shiga toxin inh, NS1 function inh, CHX counter)
CCCSc1ccc([C@@H]2[C@H]3C(=O)N(CC)C(=O)[C@H]3[C@]3(C(=O)OC)CCCN23)cc1	Pf growth 48h 9.3µM, Pf growth 96h 15µM (no result: Shiga toxin inh, NS1 function inh, CHX counter)
Cc1ccc(SCC(=O)Nc2cc([N+](=O)[O-])ccc2O)cc1	Shiga toxin inh 55, CHX counter 28
CCN(CC)S(=O)(=O)c1ccc(N2CC(C(=O)N3CCOCC3)CC2=O)cc1 (stereo not drawn)	none (no result: Shiga toxin inh, NS1 function inh, CHX counter)
COC(=O)[C@@H]1C[C@@]2(O)[C@H](O)[C@H](O)[C@H](O)C[C@H]2N1Cc1ccccc1OS(=O)(=O)c1ccc(C)cc1	none
O=C(O)c1ccccc1C(=O)NCCc1ccc(Cl)cc1	Pf growth 96h inconclusive (no result: NS1 function inh)
Cc1ccc(N=c2ssnc2Cl)cc1	CHX counter 26
COc1ccccc1C1C2=C(CCCC2=O)N(CC(=O)O)C2=C1C(=O)CCC2	Pf growth 96h inconclusive
CCOC1OC2C(CO)OC(n3cnc4c(N)ncnc43)C2O1 (stereo not drawn)	Pf growth 96h 4.7µM
CC(/C=C/c1ccccc1)=N\NC(=O)c1ccc2c(c1)OCCO2	Shiga toxin inh 48, Pf growth 96h inconclusive, CHX counter 50
CSCC[C@@H](C(=O)NCc1cccs1)N1Cc2ccccc2C1=O	Pf growth 96h 8.3µM (no result: Pf growth 48h)
O=C1OC2(c3cc(I)c(O)c(I)c3Oc3c2cc(I)c(O)c3I)c2c(Cl)c(Cl)c(Cl)c(Cl)c21	none (no result: Pf growth 48h, NS1 function inh, Pf growth 96h)
CN(C(=S)Nc1cccnc1)c1ccc(O)cc1	Shiga toxin inh 23
COC(=O)c1ccc(OCC(=O)c2ccccc2OC)cc1	Pf growth 96h inconclusive, CHX counter 22 (no result: Pf growth 48h)
Cc1ccc(C)c(NC(=O)CSc2cccc3cccnc23)c1	Pf growth 96h inconclusive
C/C(=N\Nc1ccc2nncn2n1)c1ccc(Br)s1	none
O=C(COc1ccc(Br)cc1Br)NC(=S)N1CCCc2ccccc21	Pf growth 48h inconclusive, CHX counter 48 (no result: Pf growth 96h)
c1ccc2cc(-c3csnn3)ccc2c1	Shiga toxin inh 108, CHX counter 32
Nc1ccc2cc3ccc(N)cc3nc2c1	Pf growth 48h 3.8µM, Pf growth 96h 2.4µM (no result: Shiga toxin inh, NS1 function inh, CHX counter)
Oc1cccc2ccc(Nc3ccccn3)nc12	Shiga toxin inh active, Pf growth 48h 0.37µM, CHX counter 113 (no result: Pf growth 96h)
Cc1ccc2cc(C#N)c(SCC(=O)NCC3CCCO3)nc2c1 (stereo not drawn)	none
O=C(NN=C1CCCC1)c1sc2ccccc2c1Cl	Shiga toxin inh 43.2, Pf growth 48h inconclusive, Pf growth 96h inconclusive, CHX counter 38.1 (no result: NS1 function inh)
Cc1cccc(C(=O)NC(=S)Nc2ccc(Cc3ccncc3)cc2)c1	Pf growth 48h inconclusive, Pf growth 96h inconclusive
COc1ccccc1CCNC(=O)C1CCC(=O)N(Cc2ccccc2OC)C1 (stereo not drawn)	CHX counter 15
Cc1c(/C(O)=C2\C(=O)C(=O)N(CCN(C)C)C2c2ccco2)cnn1-c1ccccc1 (stereo not drawn)	Shiga toxin inh 67, CHX counter 30 (no result: Pf growth 48h)
COc1cc(CC(NC(C)=O)C(=O)NC2CCN(c3nc(OC)nc(OC)n3)CC2)cc(OC)c1 (stereo not drawn)	Pf growth 48h 13µM, Pf growth 96h 5.2µM
COc1ccc(/C=C/c2nnc(NC(=O)COc3ccc(C)cc3)s2)cc1	CHX counter 14
Cc1ccc(N2CC(C(=O)Nc3ccccc3OC(F)F)CC2=O)cc1 (stereo not drawn)	Pf growth 48h inconclusive (no result: Shiga toxin inh, NS1 function inh, CHX counter)
Cc1cc(S(N)(=O)=O)c(N)c(S(N)(=O)=O)c1	Pf growth 48h inconclusive
Cc1cc(CSc2ccccc2)ccc1NC(=O)c1ccc(C)c([N+](=O)[O-])c1	none
FC(F)(F)c1cc(-c2ccco2)nc(NCc2cccnc2)n1	Pf growth 48h 12µM, Pf growth 96h inconclusive
CCC(=O)NC(=S)Nc1cccc(NC(=O)c2ccco2)c1	Pf growth 96h inconclusive
CCCCC(c1nnnn1CCOC)N1CCN(c2cccc(OC)c2)CC1 (stereo not drawn)	none (no result: Pf growth 96h)
CCN(CC(=O)NC1CCS(=O)(=O)C1)c1ccc([N+](=O)[O-])cc1C#N (stereo not drawn)	Pf growth 96h inconclusive (no result: Shiga toxin inh, NS1 function inh, CHX counter)
N=c1oc2cc(O)ccc2cc1C(=O)Nc1ccc(F)cc1	Shiga toxin inh 42.5, CHX counter 27.2
CCCCNC(=O)CC(C(=O)N1CCc2ccccc21)n1ccnc1 (stereo not drawn)	none (no result: Pf growth 48h)
Cn1c(NCc2ccco2)nc2c1c(=O)n(Cc1ccc(Cl)c(Cl)c1)c(=O)n2C	none
COC(=O)c1cc(COc2ccc3ccc(=O)oc3c2)c(C)o1	none
Cc1ccc(C)c(OCCCC(=O)N2CCOCC2)c1	Shiga toxin inh 44, CHX counter 27
Cc1ccc(-n2nnnc2SCc2nnc(-c3ccccc3Br)o2)cc1	none
O=C(O)CCCC(=O)N(Cc1ccccc1)Cc1ccccc1	none (no result: Pf growth 48h, Pf growth 96h)
CCCc1ccc2oc(C(=O)N(Cc3ccncc3)CC3CCCO3)c(C)c2c1 (stereo not drawn)	Pf growth 48h 9.3µM, CHX counter 12
COCCNc1nc(-c2cc(C)n(CCc3ccc(OC)cc3)c2C)cs1	Pf growth 48h 2.6µM, Pf growth 96h inconclusive (no result: NS1 function inh)
CCOc1ccc(NC(=O)c2ccccc2CO)cc1	CHX counter 31 (no result: Pf growth 48h, Pf growth 96h)
Cc1c(C(=O)O)c(C(=O)O)c2n1CCS2	none
COC(=O)c1cc2sccc2n1CC(=O)N1CCCc2ccccc21	Pf growth 48h inconclusive, Pf growth 96h inconclusive
N#CCSc1nnc(COc2cccc3ccccc23)n1-c1ccccc1	Pf growth 48h inconclusive
O=C(Nc1ccc(Oc2ccc(Cl)cc2)cc1)c1ncn[nH]1	Pf growth 48h 9.3µM
CCOc1ccc(NS(=O)(=O)c2ccc3[nH]cc(C(=O)NCC4CCCO4)c(=O)c3c2)cc1 (stereo not drawn)	Pf growth 96h 0.029µM
O=[N+]([O-])c1cc(Cl)cc(/C=N\Nc2ccccn2)c1O	Pf growth 48h inconclusive, Pf growth 96h inconclusive
Cc1cc(C)c2nc(-c3ccccn3)cc(C(=O)n3cccn3)c2c1	none
CC(C)(C)OC(=O)CNC(=O)c1[nH]cnc1C(=O)NCC(=O)OCc1ccccc1	CHX counter 10.4
COCCNC(=O)c1cccc(S(=O)(=O)N2CC3(C)CC2CC(C)(C)C3)c1 (stereo not drawn)	Pf growth 96h inconclusive (no result: Shiga toxin inh, NS1 function inh, CHX counter)
COc1ccc(S(=O)(=O)Nc2cc(OC)cc3cccnc23)cc1	none (no result: Pf growth 48h, NS1 function inh, Pf growth 96h)
O=C(Nc1ccc(Cl)cc1)Nc1nc(-c2sccc2Br)cs1	Pf growth 48h 8.28µM, Pf growth 96h 9.28µM
CC(C)(C)OC(=O)N1CCN(c2ccc(NC(=O)c3ccco3)cc2)CC1	Pf growth 48h 7.38µM
NCCCCCN	none (no result: Pf growth 48h, NS1 function inh, Pf growth 96h)
Cc1nn(C)cc1CNC(=O)Nc1cccc(Cl)c1	Shiga toxin inh 90.0, CHX counter 67.1 (no result: Pf growth 48h)
O=C(CSCc1ccc([N+](=O)[O-])cc1)Nc1ccccc1C(=O)O	Pf growth 96h 9.3µM
